Assay outcomes from PubChem.
In the library only some 4.5% were active in any assay of this set; here they are far more common.
dFosB act: mouse delta FosB homodimer activation; P13346; activation, % at 25 µM; purified delta FosB, TAMRA-CDK5 oligo fluorescence polarization; percent of positive-control signal above neutral wells; AID 493131; 0.99% of 340,000 active;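 active = mean activation above about 17%, with every replicate also reaching it, limit read from the data, passing the limit was not always enough; inconclusive = only one of the two conditions met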
TPT1 inh: blocks Candida albicans tRNA 2'-phosphotransferase; AID 1962; recombinant caTPT1, FP RNA substrate dephosphorylation; inhibition, % at 5 µM; 0.81% of 300,000 active;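 active = inhibition above the mean of all tested compounds plus 3 SD, set per screening campaign, cut at about 24% in these data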;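 also: plate controls were DMSO alone for no effect and ferristatin control at 100 nM for full effect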
Rpn11 inh: Rpn11 (human) deubiquitinase inhibition; inhibition, % at 20 µM; 0.59% of 360,000 active; human 26S proteasome, Ub4-pepOG fluorescence polarization; 20S core pre-blocked with epoxomicin; AID 588493;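 active = inhibition at 20 µM, scaled to each plate's controls, above about 33%, limit read from the data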
ZTA DNA inh: ZTA (EBV) inhibition in EBNA-1 counter-screen; 0.15% of 320,000 active; P03206; inhibition, % at 11 µM; ZTA-DNA binding, fluorescence polarization; in the data active = inhibition above about 33%
NR3A LBD binder: modulates the human NR3A ligand-binding domain; NR3A LBD differential scanning fluorimetry, Tm shift; 0% = protein alone, 100% = glycine-bound protein; Tm shift relative to glycine control, % at 25 µM; 2.5% of 340,000 active;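 active = melting temperature shift of at least 10% of the positive control shift, at one fixed dose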
EBNA-1 inhibitor: blocks EBNA-1 binding to DNA. EBNA-1 DNA binding, fluorescence polarization. inhibition, % at 14.8 µM. 0.34% of 300,000 active; in the data active = inhibition above about 28%
Rpn11 confirm: confirmation of human proteasome Rpn11 inhibitors. shares compounds with Rpn11 inh. purified human 26S proteasome, Ub4-pepOG fluorescence polarization; proteasome pretreated with epoxomicin. inhibition, % at 20 µM. 29% of 1,900 active. AID 602318
MMP-2 inh: counter-screen for RPN11 inhibitors: inhibition of human MMP-2; shares compounds with Rpn11 inh; recombinant MMP-2, FRET peptide cleavage fluorescence; inhibition, % at 20 µM; 4% of 1,900 active; AID 602330;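 also: human MMP-2 activated beforehand with APMA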
Thrombin inh: counter-screen for RPN11 inhibitors: inhibition of bovine thrombin. bovine thrombin cleavage of Ub4-pepOG, fluorescence polarization. shares compounds with Rpn11 inh. 13% of 1,900 active. inhibition, % at 20 µM. AID 602333;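 active = mean inhibition at least 40% at 20 µM, or signal 3 deviations below plate average, so some actives read negative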;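 also: plate controls were thrombin with DMSO for no effect and buffer wells lacking thrombin for full effect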
Target sequence (P00735 whole entry, looked up): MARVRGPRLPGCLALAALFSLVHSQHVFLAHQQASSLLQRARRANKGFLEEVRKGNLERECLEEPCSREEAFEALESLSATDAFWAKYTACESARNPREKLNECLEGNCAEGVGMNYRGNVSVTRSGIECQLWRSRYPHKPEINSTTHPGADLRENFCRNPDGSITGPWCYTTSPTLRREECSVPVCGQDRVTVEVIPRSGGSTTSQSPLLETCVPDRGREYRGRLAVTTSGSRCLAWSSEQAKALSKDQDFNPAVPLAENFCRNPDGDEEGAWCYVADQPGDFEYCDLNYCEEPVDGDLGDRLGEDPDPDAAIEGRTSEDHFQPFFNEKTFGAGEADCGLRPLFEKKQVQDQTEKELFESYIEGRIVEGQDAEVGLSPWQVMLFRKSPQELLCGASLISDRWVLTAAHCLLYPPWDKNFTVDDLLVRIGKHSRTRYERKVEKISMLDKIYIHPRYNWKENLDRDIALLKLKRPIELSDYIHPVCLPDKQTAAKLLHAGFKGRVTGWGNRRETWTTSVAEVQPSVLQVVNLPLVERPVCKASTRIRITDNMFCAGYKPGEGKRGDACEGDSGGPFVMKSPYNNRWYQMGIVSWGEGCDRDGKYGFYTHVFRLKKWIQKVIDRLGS
Active calls of the source: *; ? = inconclusive; nt = not tested or not shown. Rule as the data show it, unless noted: active = inhibition above about 40%; inactive = the rest.

SMILES	dFosB act	TPT1 inh	Rpn11 inh	ZTA DNA inh	NR3A LBD binder	EBNA-1 inhibitor	Rpn11 confirm	MMP-2 inh	Thrombin inh
COc1ccc(Oc2cnn(-c3ccccc3)c(=O)c2Br)cc1	-12.4	-1.2	4.8	8.0	-3.5	8.8	nt	nt	nt
O=C(c1cccn(Cc2ccc(Cl)c(Cl)c2)c1=O)N1CCOCC1	-0.3	0.1	101.9*	-23.7	-0.9	9.2	1.2	-15.6	-4.6
CC(C)(C)Nc1cccccc1=O	-7.3	-3.7	103.1*	0.8	1.4	-8.2	3.0	-14.2	-1.2
COc1ccccc1C(=O)Nc1nnc(SCC(=O)Nc2ccc3c(c2)oc2ccccc23)s1	1.2	7.2	63.4*	6.1	-3.9	7.4	22.8	-24.4	-2.0
Cc1ccc(CSc2cc(C)[nH]c(=O)n2)cc1	-10.1	13.7	64.2*	-4.9	-2.3	3.9	28.1	-1.9	19.1
COCCn1c(C)cc(/C=N/NC(=O)c2cc3ccccc3cc2O)c1C	-3.7	nt	15.5	-17.8	3.8	nt	nt	nt	nt
CCCN1CCN(C(=O)C2CCN(S(=O)(=O)c3ccc4c(c3)NC(=O)C(C)S4)CC2)CC1 (stereo unspecified)	-9.5	9.1	40.4*	10.8	-2.4	0.0	27.6	-1.3	14.8
Cc1nc(N)sc1-c1csc(Nc2ccc(S(N)(=O)=O)cc2)n1	-9.4	nt	41.4*	nt	2.7	nt	23.7	21.5	-3.5
CC(=O)Nc1ccc(NC(=O)c2nc(-c3ccccc3)oc2C)cc1	-2.0	7.1	-1.6	5.1	-3.0	-13.3	nt	nt	nt
O=c1[nH]c(-c2ccccc2)c(-c2ccccc2)o1	2.1	-2.8	-3.5	9.2	1.8	3.2	nt	nt	nt
C#CCOCCOCCOCCNc1nc(N2CCN(C(=O)Cn3cc(CCCCN)nn3)CC2)nc(N2CCN(C(=O)[C@H]([C@@H](C)CC)n3cc(CCCCN)nn3)CC2)n1	6.3	-1.3	1.2	-2.1	3.1	1.2	nt	nt	nt
O=C(/C=C/c1cccc([N+](=O)[O-])c1)c1ccco1	-7.1	-1.0	-6.1	15.0	0.1	3.6	nt	nt	nt
Nc1cc(Cl)ccc1N1CCCCC1	0.3	-0.6	-4.0	3.2	0.4	4.7	nt	nt	nt
CCC(CO)Oc1cc(NC(=O)c2ccc(F)cc2)c2ncn(C(C)C)c2c1 (stereo unspecified)	3.3	nt	-5.3	8.1	-0.2	nt	nt	nt	nt
COc1ccc(/C=C/C(=O)c2ccc(C(=O)/C=C/c3ccc(OC)c(OC)c3)cc2)cc1OC	-2.5	nt	55.8*	nt	2.2	nt	36.1	-20.4	1.9
O=c1c2c3nc4ccccc4nc3n(-c3ccc4c(c3)OCCO4)c2ncn1C1CCCC1	-10.3	0.7	128.5*	0.7	2.7	5.3	-1.6	-13.2	-17.5
O=C(Nc1ccc(N2CCCC2)cc1)c1cc(Cl)ccc1Cl	134.8*	3.1	77.3*	1.3	-2.5	-10.4	2.7	-10.8	-9.5
CCN(CC)S(=O)(=O)c1cc(OC)ccc1N=Nc1ccc(O)c2ncccc12	-9.7	nt	49.7*	nt	-6.7	nt	48.0*	42.6*	0.4
CCNC(=S)/N=C(\N)Nc1nc(C)c2cc(C)ccc2n1	-16.6	6.9	43.6*	-7.5	-2.9	-17.0	20.3	-11.8	19.6
COC(=O)c1ccccc1S(=O)(=O)NNC(=O)c1ccccc1-n1cccc1	-5.8	-3.2	2.0	-8.3	-1.6	-7.5	nt	nt	nt
CN1CCC[C@H]1CCNc1ccc2c(=O)c3ccccc3n(C)c2c1	7.7	nt	48.0*	nt	-1.1	nt	-8.8	5.5	-25.0
O=C(Nc1ccc(S(=O)(=O)Nc2nccs2)cc1)c1ccc(F)cc1	2.4	0.9	4.9	0.9	-2.0	8.5	nt	nt	nt
Cc1ccc(S(=O)(=O)N(C)CC(=O)O/N=C(\N)c2cccc([N+](=O)[O-])c2)cc1	-4.5	1.4	195.7*	6.5	3.1	3.8	2.4	-23.4	-3.4
CCCCCNCC(=O)Nc1cccc(C(=O)Nc2cccc(C(F)(F)F)c2)c1	-123.5	-2.9	9.3	10.3	-4.5	1.8	nt	nt	nt
CN(C(=O)COC(=O)C1COc2ccccc2O1)c1c(N)n(Cc2ccccc2)c(=O)[nH]c1=O (stereo unspecified)	0.7	-0.5	-1.0	7.8	1.6	-0.1	nt	nt	nt
SMILES	dFosB act	TPT1 inh	Rpn11 inh	ZTA DNA inh	NR3A LBD binder	EBNA-1 inhibitor	Rpn11 confirm	MMP-2 inh	Thrombin inh
N#C/C(=C(/O)c1ccc([N+](=O)[O-])o1)c1nc2ccccc2[nH]1	2.3	-5.7	0.6	-7.6	0.4	-2.7	nt	nt	nt
Cc1ccc(/C=C2\SC(=S)N(CCC(=O)NNC(=O)c3ccncc3)C2=O)cc1	nt	6.2	44.4*	-11.8	9.7	-2.2	10.3	-28.4	12.3
Cc1cccc(OCC(=O)NNC(=O)c2cc(S(=O)(=O)N(C)C)ccc2N2CCCC2)c1	-8.5	nt	41.7*	25.0	0.2	nt	34.3	-10.7	-4.1
COc1ccc(-n2c(SCC(=O)NCC3CCCO3)nc3ccccc3c2=O)cc1Cl (stereo unspecified)	nt	nt	47.2*	nt	nt	nt	34.2	-23.0	13.7
CC[n+]1ccccc1/C=C/c1ccc(N(C)C)cc1	-3.2	nt	95.5*	nt	0.6	nt	83.9*	-91.5	87.6*
Cc1cnc(C2OCCO2)c2cccc(N)c12	nt	nt	-0.2	nt	nt	nt	nt	nt	nt
C#CCOCCOCCOCCNc1nc(N2CCN(C(=O)[C@H](CCC(=O)O)n3cc([C@@H](N)CO)nn3)CC2)nc(N2CCN(C(=O)[C@H](CCC(=O)O)n3cc([C@@H](N)CCSC)nn3)CC2)n1	-0.4	nt	-4.6	nt	-0.3	nt	nt	nt	nt
O=c1[nH]c(/C=C/c2ccccc2Cl)nc2ccccc12	?	-2.5	75.0*	-0.9	-0.5	9.3	25.0	7.5	-18.3
Cn1cc(CN(CCO)Cc2cccs2)c(-c2ccccc2F)n1	-6.5	-3.1	6.4	-12.6	0.1	1.5	nt	nt	nt
O=C(Nc1cccnc1Cl)c1cc2c(s1)-c1ccccc1OC2	-1.4	-3.7	-4.6	1.8	0.5	-11.2	nt	nt	nt
COc1ccc(C(C(=O)NC(C)(C)C)N(C(=O)Cn2nnc3ccccc32)c2cccc(C(C)=O)c2)cc1O (stereo unspecified)	-15.4	-3.8	0.7	-13.9	-3.0	-15.4	nt	nt	nt
N#CC1=C(N)Oc2cc(N)ccc2C1c1cc(Br)cs1 (stereo unspecified)	-5.0	nt	72.9*	nt	-8.5	nt	1.2	17.8	27.2
